Results published in PubChem BioAssay (Tox21).
Results filed as inconclusive are left out. A call without a number means that no potency is given here. Active and inactive are the calls of the source. Unless noted, the call rests on the fitted dose curve; in most records, active means well fitted cell-killing curve with a large enough effect in the repeat runs; inconclusive means weak or mixed curves, or effect the other way; inactive means flat fitted curve, though single readings scatter.

Target: Estrogen receptor beta (Homo sapiens) (UniProt Q92731)
Assay: qHTS assay to identify small molecule agonists of the estrogen receptor beta (ER-beta) signaling pathway (AID 1259377; active means well fitted activation curve with a large enough effect in the signal ratio in the repeat runs, not every such curve was filed as active; the % refers to the signal ratio)
Details: ER-beta-UAS-bla HEK293T, beta-lactamase FRET ratio, 16 h; series mostly up to 92.4 µM
How it was run: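 Screening used GripTite ER-beta-UAS-bla cells held in 2% charcoal-stripped FBS medium. After overnight (16 hr) compound incubation at 37C, beta-lactamase activity was detected with a FRET substrate by fluorescence.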

Chain of Estrogen receptor beta (Homo sapiens) (Q92731 whole entry, looked up): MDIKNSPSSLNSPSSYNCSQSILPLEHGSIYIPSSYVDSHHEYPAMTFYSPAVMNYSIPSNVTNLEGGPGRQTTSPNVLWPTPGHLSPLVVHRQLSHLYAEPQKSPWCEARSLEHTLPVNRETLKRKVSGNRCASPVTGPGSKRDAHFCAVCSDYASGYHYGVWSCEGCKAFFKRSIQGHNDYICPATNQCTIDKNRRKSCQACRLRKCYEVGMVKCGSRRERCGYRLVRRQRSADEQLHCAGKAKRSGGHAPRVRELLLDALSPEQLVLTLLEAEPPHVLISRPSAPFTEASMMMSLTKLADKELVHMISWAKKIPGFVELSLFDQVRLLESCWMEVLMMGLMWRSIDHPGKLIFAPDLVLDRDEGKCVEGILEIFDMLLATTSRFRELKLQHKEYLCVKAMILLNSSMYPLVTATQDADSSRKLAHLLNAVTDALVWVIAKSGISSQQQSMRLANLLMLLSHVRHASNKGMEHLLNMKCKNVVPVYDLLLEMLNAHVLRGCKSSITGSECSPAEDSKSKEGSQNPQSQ

SMILES	Potency	activation
COc1ccnc(CS(=O)c2nc3ccc(OC(F)F)cc3[nH]2)c1OC (stereo not given)	inactive	
O=C(O)c1ccc(S(=O)(=O)O)cc1C(=O)O	inactive	
COS(=O)(=O)C(F)(F)F	inactive	
OCCNCc1ccccc1	inactive	
CCOCC(O)COc1ccc(NC(=O)CC[S+](C)C)cc1 (stereo not given)	inactive	
CC(=O)c1cccc([N+](=O)[O-])c1	inactive	
CCCCC1=NC2(CCCC2)C(=O)N1Cc1ccc(-c2ccccc2-c2nn[nH]n2)cc1	inactive	
CCCCCCCN	inactive	
CC(CC=O)c1ccccc1 (stereo not given)	inactive	
CCOC(=O)C(=O)CCc1ccccc1	inactive	
C[N+](C)(C)CCOC(=O)CCC(=O)OCC[N+](C)(C)C	inactive	
CCCCCCCCO[C@@H]1O[C@H](CO)[C@@H](O)[C@H](O)[C@H]1O	inactive	
c1cc(CCCc2ccncc2)ccn1	inactive	
CCOC(=O)Cc1cccc2ccccc12	inactive	
CCO[C@H](Cc1ccc(OCCc2ccc(OS(C)(=O)=O)cc2)cc1)C(=O)O	inactive	
Cc1cc(C(=O)O)ccc1[N+](=O)[O-]	inactive	
CCN(CC)CCNC(=O)c1cc(Br)c(N)cc1OC	inactive	
OC[C@H]1O[C@@H](OCCc2ccc(O)cc2)[C@H](O)[C@@H](O)[C@@H]1O	inactive	

SMILES	Potency	activation
C=C1[C@H]2CC[C@@H]3[C@H]2C(C)(C)CCC[C@]13C	inactive	
C=CCOc1ccccc1OCC(O)CNC(C)C (stereo not given)	inactive	
CCOC(=O)c1cccnc1	inactive	
NCC(=O)O		-2.53% [at 19 µM] (inactive)
CN1Cc2cc(C(=O)N3CCC(C4CCNCC4)CC3)ccc2NC(CC(=O)O)C1=O (stereo not given)	inactive	
CCN(CC)CCOC(=O)C(c1ccccc1)C1CCCCC1 (stereo not given)	inactive	
O=C1C(O)=C(O)C(=O)C(O)=C1O	inactive	
Cc1[nH]c(C)c(Cl)c(=O)c1Cl		0.451% [at 19 µM] (inactive)
O=C(O)CNCC(=O)O		0.711% [at 8.39 µM] (inactive)
O=C(CS)Nc1ccccc1	inactive	
NCC(=O)CCC(=O)O	inactive	
Cc1ncc(CO)c(C=O)c1O	inactive	
O=C1CCCCCCCCCCCC(=O)OCCO1	inactive	
CCOc1ccc(O)cc1	inactive	
NCCCN1CCOCC1	inactive	
CCCCCCCCCCCCCCCCOS(=O)(=O)O	inactive	
NCc1ccccc1Sc1ccccc1CO	inactive	

Target: Estrogen receptor beta (Homo sapiens) (UniProt Q92731)
Assay: qHTS assay to identify small molecule antagonists of the estrogen receptor beta (ER-beta) signaling pathway (AID 1259378; active means well fitted inhibition curve with a large enough effect in the signal ratio in the repeat runs, not every such curve was filed as active; the % refers to the signal ratio)
Details: ER-beta-UAS-bla HEK293T, beta-lactamase FRET ratio, 16 h; series mostly up to 92.4 µM
How it was run: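 ER-beta-UAS-bla HEK293T cells in 2% charcoal-stripped FBS medium treated with compound plus 1nM final 17-beta-estradiol for 16 hr at 37C. Beta-lactamase reporter read by FRET substrate fluorescence after 2 hours at room temperature.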

SMILES	Potency	activity, negative = inhibition
COc1ccnc(CS(=O)c2nc3ccc(OC(F)F)cc3[nH]2)c1OC (stereo not given)	inactive	
O=C(O)c1ccc(S(=O)(=O)O)cc1C(=O)O	inactive	
COS(=O)(=O)C(F)(F)F	inactive	
OCCNCc1ccccc1	inactive	
CCOCC(O)COc1ccc(NC(=O)CC[S+](C)C)cc1 (stereo not given)	inactive	
CC(=O)c1cccc([N+](=O)[O-])c1	inactive	
CCCCC1=NC2(CCCC2)C(=O)N1Cc1ccc(-c2ccccc2-c2nn[nH]n2)cc1	inactive	
CCCCCCCN	inactive	
CC(CC=O)c1ccccc1 (stereo not given)	inactive	
CCOC(=O)C(=O)CCc1ccccc1	inactive	
C[N+](C)(C)CCOC(=O)CCC(=O)OCC[N+](C)(C)C	inactive	
CCCCCCCCO[C@@H]1O[C@H](CO)[C@@H](O)[C@H](O)[C@H]1O	inactive	
c1cc(CCCc2ccncc2)ccn1	inactive	
CCOC(=O)Cc1cccc2ccccc12	inactive	
CCO[C@H](Cc1ccc(OCCc2ccc(OS(C)(=O)=O)cc2)cc1)C(=O)O	inactive	
Cc1cc(C(=O)O)ccc1[N+](=O)[O-]	inactive	
CCN(CC)CCNC(=O)c1cc(Br)c(N)cc1OC	inactive	
OC[C@H]1O[C@@H](OCCc2ccc(O)cc2)[C@H](O)[C@@H](O)[C@@H]1O	inactive	

SMILES	Potency	activity, negative = inhibition
C=C1[C@H]2CC[C@@H]3[C@H]2C(C)(C)CCC[C@]13C	inactive	
C=CCOc1ccccc1OCC(O)CNC(C)C (stereo not given)	inactive	
CCOC(=O)c1cccnc1	inactive	
NCC(=O)O		10% [at 19 µM] (inactive)
CN1Cc2cc(C(=O)N3CCC(C4CCNCC4)CC3)ccc2NC(CC(=O)O)C1=O (stereo not given)	inactive	
CCN(CC)CCOC(=O)C(c1ccccc1)C1CCCCC1 (stereo not given)	inactive	
O=C1C(O)=C(O)C(=O)C(O)=C1O	inactive	
Cc1[nH]c(C)c(Cl)c(=O)c1Cl		9.97% [at 19 µM] (inactive)
O=C(O)CNCC(=O)O		5.13% [at 8.39 µM] (inactive)
O=C(CS)Nc1ccccc1	inactive	
NCC(=O)CCC(=O)O	inactive	
Cc1ncc(CO)c(C=O)c1O	inactive	
O=C1CCCCCCCCCCCC(=O)OCCO1	inactive	
CCOc1ccc(O)cc1	inactive	
NCCCN1CCOCC1	inactive	
CCCCCCCCCCCCCCCCOS(=O)(=O)O	inactive	
NCc1ccccc1Sc1ccccc1CO	inactive	

Tested on: not listed separately
Assay: qHTS assay to identify small molecule agonists of the androgen receptor (AR) signaling pathway in the presence of an antagonist - cell viability counter screen (AID 1259379);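 further: MDA-kb2 human breast cancer cells carrying an MMTV luciferase reporter; nearly all actives have a fitted effect of over 25% in size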
Details: MDA-kb2 viability, CellTiter-Fluor, 16 h; series mostly up to 92.4 µM
How it was run: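 MDA-kb2 human breast carcinoma cells (stable MMTV-luciferase, AR/GR responsive) were seeded 3,000 cells/well, pre-incubated 5 hr at 37C without CO2, then given 3.0uM nilutamide and compounds at 15 concentrations for 16 hr. Viability was read by CellTiter-Fluor fluorescence.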

SMILES	Potency	activity change, negative = cytotoxicity
COc1ccnc(CS(=O)c2nc3ccc(OC(F)F)cc3[nH]2)c1OC (stereo not given)	inactive	
O=C(O)c1ccc(S(=O)(=O)O)cc1C(=O)O	inactive	
COS(=O)(=O)C(F)(F)F	inactive	
OCCNCc1ccccc1	inactive	
CCOCC(O)COc1ccc(NC(=O)CC[S+](C)C)cc1 (stereo not given)	inactive	
CC(=O)c1cccc([N+](=O)[O-])c1	inactive	
CCCCC1=NC2(CCCC2)C(=O)N1Cc1ccc(-c2ccccc2-c2nn[nH]n2)cc1	inactive	
CCCCCCCN	inactive	
CC(CC=O)c1ccccc1 (stereo not given)	inactive	
CCOC(=O)C(=O)CCc1ccccc1	inactive	
C[N+](C)(C)CCOC(=O)CCC(=O)OCC[N+](C)(C)C	inactive	
CCCCCCCCO[C@@H]1O[C@H](CO)[C@@H](O)[C@H](O)[C@H]1O	inactive	
c1cc(CCCc2ccncc2)ccn1	inactive	
CCOC(=O)Cc1cccc2ccccc12	inactive	
CCO[C@H](Cc1ccc(OCCc2ccc(OS(C)(=O)=O)cc2)cc1)C(=O)O	inactive	
Cc1cc(C(=O)O)ccc1[N+](=O)[O-]	inactive	
CCN(CC)CCNC(=O)c1cc(Br)c(N)cc1OC	inactive	
OC[C@H]1O[C@@H](OCCc2ccc(O)cc2)[C@H](O)[C@@H](O)[C@@H]1O	inactive	

SMILES	Potency	activity change, negative = cytotoxicity
C=C1[C@H]2CC[C@@H]3[C@H]2C(C)(C)CCC[C@]13C	inactive	
C=CCOc1ccccc1OCC(O)CNC(C)C (stereo not given)	inactive	
CCOC(=O)c1cccnc1	inactive	
NCC(=O)O		0.351% [at 19 µM] (inactive)
CN1Cc2cc(C(=O)N3CCC(C4CCNCC4)CC3)ccc2NC(CC(=O)O)C1=O (stereo not given)	inactive	
CCN(CC)CCOC(=O)C(c1ccccc1)C1CCCCC1 (stereo not given)	inactive	
O=C1C(O)=C(O)C(=O)C(O)=C1O	inactive	
Cc1[nH]c(C)c(Cl)c(=O)c1Cl		0.0878% [at 19 µM] (inactive)
O=C(O)CNCC(=O)O		-0.627% [at 8.39 µM] (inactive)
O=C(CS)Nc1ccccc1	inactive	
NCC(=O)CCC(=O)O	inactive	
Cc1ncc(CO)c(C=O)c1O	inactive	
O=C1CCCCCCCCCCCC(=O)OCCO1	inactive	
CCOc1ccc(O)cc1	inactive	
NCCCN1CCOCC1	inactive	
CCCCCCCCCCCCCCCCOS(=O)(=O)O	inactive	
NCc1ccccc1Sc1ccccc1CO	inactive	
